Source: PubChem BioAssay (several laboratories)
MRP reversal = MRP-mediated drug resistance reversal. H69AR cells + 2 uM doxorubicin, CellTiter-Glo, 72 h. differential viability (reversal), % at 10 µM. 85,000 compounds, 0.04% hits. AID 602;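 active means viability drop by adding the cancer drug above about 55%, with treated viability meeting a 40% cutoff, limit read from the data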;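 further: viability without doxorubicin minus viability with 2 µM doxorubicin for each compound; larger differential means the compound sensitizes cells more to doxorubicin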
MRP-1 activ = activates MRP-1. H69AR cells + doxorubicin, viability rescue, CellTiter-Glo. viability increase, % at 10 µM. 140,000 compounds, 0.61% hits. AID 799;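 active means viability gain under doxorubicin at or above a set limit, the compound median plus 3 SD, cut at about 4.7% in these data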;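 further: MRP-1 overexpressing cells given doxorubicin 25 µM after compound pretreatment; 18-22 h compound pretreatment then 72 h with doxorubicin before readout; 0% = doxorubicin-only wells and 100% = vehicle-treated cells without doxorubicin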
FAK blocker = inhibitors of human focal adhesion kinase; Q05397; biochemical FAK kinase activity assay; inhibition, %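 (tested at 7 µM)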; 97,000 compounds, 0.84% hits; AID 727; in the data active means inhibition above about 19%;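 further: 0% = DMSO and 100% = reference compound high control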
PTPN22 inh 2 = inhibitors of human LYP (PTPN22) phosphatase | Q9Y2R2 | recombinant LYP catalytic domain, DiFMUP fluorescence | inhibition, % at 2 µM | 96,000 compounds, 0.21% hits;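 active means inhibition at 2 µM at or above a set limit, the screen mean plus 3 SD, cut at about 24% in these data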;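 further: 0% = DMSO with enzyme and 100% = enzyme fully blocked by orthovanadate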
PLAP act = activators of human placental alkaline phosphatase | AID 696 | 96,000 compounds, 1.2% hits | activation fold at 20 µM | purified PLAP enzyme, luminescent substrate read-out; active compounds read high; in the data active means activation fold above about 2
Target sequence (P05187 whole entry, looked up): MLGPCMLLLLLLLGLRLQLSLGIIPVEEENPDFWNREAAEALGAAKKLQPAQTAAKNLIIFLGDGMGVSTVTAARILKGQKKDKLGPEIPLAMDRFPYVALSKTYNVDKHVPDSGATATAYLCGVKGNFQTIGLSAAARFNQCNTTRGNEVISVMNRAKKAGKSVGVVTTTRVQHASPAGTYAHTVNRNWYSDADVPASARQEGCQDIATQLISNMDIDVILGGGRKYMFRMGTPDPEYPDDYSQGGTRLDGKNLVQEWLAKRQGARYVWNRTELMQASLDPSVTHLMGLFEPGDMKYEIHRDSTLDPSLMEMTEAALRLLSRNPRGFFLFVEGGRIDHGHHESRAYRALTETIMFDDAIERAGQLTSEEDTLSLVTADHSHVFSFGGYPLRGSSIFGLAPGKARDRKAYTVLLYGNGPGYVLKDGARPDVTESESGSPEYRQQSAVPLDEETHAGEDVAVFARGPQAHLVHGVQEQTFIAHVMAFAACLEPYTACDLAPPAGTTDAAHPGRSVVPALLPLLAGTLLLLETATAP
LYP act = increases human PTPN22 phosphatase activity; recombinant LYP, DiFMUP fluorescence; 0 = plate median, 100 = signal doubled; AID 697; 96,000 compounds, 0.11% hits; activation, % at 2 µM;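 active means activation at 2 µM above a set limit, the mean plus 5 SD, cut at about 37% in these data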
Numbers without * were called inactive; / = not tested or not shown. Hits are enriched below; roughly 2.2% of the tested compounds scored in any of these assays.

SMILES	MRP reversal	MRP-1 activ	FAK blocker	PTPN22 inh 2	PLAP act	LYP act
Nc1ccc(C(=O)OCC(=O)N2c3ccccc3Sc3ccccc32)cc1[N+](=O)[O-]	/	8.7*	/	/	/	/
O=C(/C=C/c1cccs1)Nc1ccc(Br)cn1	/	-3	/	/	/	/
Cc1cc(C(=O)COC(=O)c2ccc(CO)cc2)c(C)n1CC1COc2ccccc2O1 (stereo not given)	/	0	/	/	/	/
O=C(Nc1ccc(N2CCCCC2)c(Cl)c1)c1ncn[nH]1	/	8.8*	-3	-3	1.4	0
Cc1ccc(SCc2[nH]nc3c2C2(C(=O)N(C)c4ccccc42)C(C#N)=C(N)O3)cc1 (stereo not given)	-21	-2	-1	4	2*	-5
CCOC(=O)C1=C(C)N=C2SC(CC)C(=O)N2C1c1cccc(F)c1 (stereo not given)	4	6.3*	-4	9	1.5	-10
CCCc1ccc(Oc2cn[nH]c2-c2ccc(O)cc2O)cc1	-23	-3	1	-4	1.8	2
Cc1cccc(OCCCCc2c(C)n[nH]c2C)c1C	2	1	-2	-2	2.4*	0
CS(=O)(=O)Nc1nnc(Cc2ccccc2)s1	-10	7.9*	0	0	/	5
CC(C)CC(=O)n1sc(NC(=O)c2ccccc2)nc1=O	/	6.5*	-3	16	1	-11
COC(=O)c1c(NC(=O)c2c(-c3ccccc3Cl)noc2C)sc2c1CCC2	11	-1	-2	10	1.3	-10
NC1=NC(c2ccc(Br)cc2)n2c(nc3ccccc32)N1 (stereo not given)	5	-4	-1	-1	2.2*	7
CC(=O)OC1COC(N2CCc3cc(Br)c([N+](=O)[O-])cc32)C(OC(C)=O)C1OC(C)=O (stereo not given)	/	-1	2	-12	1.6	10
CC(C)NC(=O)C(=O)NCCc1ccc(Cl)cc1	19	4.8*	0	12	0.9	-10
Cc1ccc(NC(=O)CSc2nc3ccccc3c(=O)n2CCCC(=O)N2CCCC2)cc1	-58	-3	11	1	1	-4
Cc1nc(NCCCn2ccnc2)c2ccccc2n1	3	-1	/	/	1	/
COc1ccc(C(=O)Nc2ccc(Cl)cc2C(=O)N2CCCC(C)C2)cc1OC (stereo not given)	/	-4	/	/	/	/
Cn1cnnc1Sc1ccc(C(=O)NCCC23CC4CC(CC(C4)C2)C3)cc1[N+](=O)[O-]	/	-1	/	/	/	/
O=C(N1CCN(c2ccccc2F)CC1)C1(c2cccs2)CCOCC1	/	-2	/	/	/	/
CCOc1cc(CNc2ncnc3nc[nH]c23)ccc1OC	-29	0	/	/	2.2*	/
COc1ccc(CNc2nc3c(c(=O)n(Cc4ccc(Br)cc4)c(=O)n3C)n2C)cc1	0	5.2*	6	-3	1.7	2
Cc1cc(Nc2ccc(C(C)C)cc2)n2ncnc2n1	2	0	/	/	1.7	/
O=C(Nc1nc(N2C(=O)c3ccccc3C2=O)n(-c2ccccc2)n1)c1ccc(F)cc1	-9	-2	12	-15	2.1*	17
CCOC(=O)N1CCN(c2nc(-c3cccc(OC)c3)cc(C(F)(F)F)n2)CC1	26	8.7*	5	7	0.9	-8
Cc1ccc(NC(=O)CSc2nc3ccccc3c(=O)n2CCCN2CCCCC2)cc1C	1	-7	1	-9	2.6*	11
SMILES	MRP reversal	MRP-1 activ	FAK blocker	PTPN22 inh 2	PLAP act	LYP act
CCOC(=O)c1c(-c2cccs2)csc1NC(C)=O	15	0	4	-23	/	19
CCOC(=O)N1CCN(C(=O)CCCn2c(=S)[nH]c3ccc(Br)cc3c2=O)CC1	-21	-3	-1	1	2*	0
O=C(CNC(=O)COc1ccccc1)NCc1ccccc1F	/	2	/	/	/	/
CC(=O)c1ccc(NC(=O)CN2C(=O)/C(=C/C(C)=C/c3ccccc3)SC2=S)cc1	/	8.5*	/	/	/	/
Clc1ccc(CCNc2ncnc3nc[nH]c23)cc1	/	1	12	-3	1.6	0
COCc1[nH]nc2c1C1(C(=O)N(C)c3ccccc31)C(C#N)=C(N)O2 (stereo not given)	23	1	2	-1	1	0
CCCCOC(=O)Nc1ccc(C(N)=O)cc1	6	-2	-1	1	0.8	-3
COc1ccc(-c2cc(=O)[nH][nH]2)cc1OC	-8	-2	3	-4	2.2*	1
COc1ccc(CN2CCN(C(=O)c3ccco3)CC2)cc1	-5	0	-3	37*	0.9	-36
O=C(COC(=O)CNS(=O)(=O)c1ccc2ccccc2c1)Nc1ccccc1Sc1ccccc1	/	-2	/	/	/	/
Cc1nc(/N=C(\N)NC(=O)c2ccccc2)nc2ccccc12	/	-2	8	9	1	-4
O=C(Nc1nc2n(n1)C(c1ccccc1)C=C(c1ccccc1)N2)c1ccco1 (stereo not given)	-8	-1	0	-17	2.9*	14
